# The list is not random: actives were taken first. Their share in the collection is about 19%.
# ELG1 repair inh = inhibitors of ELG1-dependent DNA repair in HEK293T cells | HEK293T ELG1-luciferase reporter, luminescence, 16 h; DNA damage induced by 5-fluorouridine | Potency, µM (titrated, usually from 46.1 µM), for the others: at the top dose activity change, negative = inhibition, most hits filed as inhibitors | 330,000 compounds, 2.3% hits | AID 504467; also: potency is read from the fitted curve at half-maximal effect; nearly all actives have a fitted effect of over 55% in size
#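 HEK293T cells expressing luciferase-tagged ELG1 (2,000/well) received 5-Fluorouridine plus compound or DMSO for 16 hr at 37 °C. Luciferase was read by ONE-Glo luminescence after 30 min at room temperature.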
# TDP1 inh = TDP1 (human) enzyme inhibition; Q9NUW8; recombinant TDP1, AlphaScreen DNA substrate cleavage; Potency, µM (titrated, usually from 130 µM), for inactives: at the highest dose activity change, negative = inhibition, actives largely listed as inhibitors; 350,000 compounds, 0.28% hits; AID 485290; also: potency is read from the fitted curve at half-maximal effect; nearly all actives have a fitted effect of over 40% in size
# Target sequence (Q9NUW8 whole entry, looked up): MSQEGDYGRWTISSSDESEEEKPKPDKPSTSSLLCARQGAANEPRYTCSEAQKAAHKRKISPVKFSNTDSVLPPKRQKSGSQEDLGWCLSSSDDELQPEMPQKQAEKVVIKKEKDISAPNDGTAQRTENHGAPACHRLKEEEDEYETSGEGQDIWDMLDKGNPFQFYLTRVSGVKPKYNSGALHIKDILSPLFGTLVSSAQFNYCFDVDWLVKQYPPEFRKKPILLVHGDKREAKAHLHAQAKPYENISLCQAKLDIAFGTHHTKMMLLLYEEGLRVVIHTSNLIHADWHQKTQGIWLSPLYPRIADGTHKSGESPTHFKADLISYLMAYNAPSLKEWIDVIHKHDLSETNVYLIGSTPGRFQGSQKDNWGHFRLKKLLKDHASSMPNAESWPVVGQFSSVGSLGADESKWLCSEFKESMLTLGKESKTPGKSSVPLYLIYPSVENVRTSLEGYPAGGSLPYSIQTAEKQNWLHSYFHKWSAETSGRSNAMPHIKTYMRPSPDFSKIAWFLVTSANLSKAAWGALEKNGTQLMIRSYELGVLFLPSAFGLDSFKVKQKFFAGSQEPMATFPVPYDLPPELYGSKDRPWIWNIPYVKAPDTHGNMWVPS
#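 Steps: enzyme plus compound, 15 min RT; add biotin/phosphotyrosine-FITC oligonucleotide (15 nM final), react 5 min; add donor/acceptor beads (10 ug/ml final), 10 min; read AlphaScreen. Tdp1 at 1 nM final.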
# TDP1 cell CPT = growth inhibition of DT40 Tdp1-/-;hTDP1 cells with camptothecin (screen for TDP1 inhibitors) | chicken DT40 Tdp1-/-;hTDP1 cells + 20 nM CPT, ATP luminescence, 48 h | Potency, µM (series often up to 46.2 µM), for the others: at the highest dose activity change, negative = growth inhibition, actives largely listed as inhibitors | 420,000 compounds, 12% hits; also: potency is read from the fitted curve at half-maximal effect; nearly all actives have a fitted effect of over 55% in size
#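 Chicken DT40 Tdp1-/- cells stably complemented with human TDP1 were seeded at 400 cells/well in medium containing 20 nM camptothecin, exposed to pin-transferred compounds, and grown at 37 °C for at least 48 hr. Viability was read as ATP luminescence.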
# IL-1B inflam inh = inhibitors of inflammasome signaling (IL-1 beta secretion); THP-1 LPS/ATP IL-1B secretion, AlphaLISA, 16 h; hits give low values; activity change, % at 57.5 µM; 360,000 compounds, 4.7% hits; AID 743279; in the data active = activity change below about -50%; inconclusive = mostly about -30% to -49%
#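 THP-1 cells pretreated 1 hr with compounds (up to 57.5 uM final), then stimulated with LPS (250 ng/mL final) plus ATP (1.25 mM final); secreted IL-1B measured by AlphaLISA after 16 hr, decreased signal indicating inhibition.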
# Giardia kill = Giardia lamblia killing; Giardia lamblia trophozoite viability; activity change, % at 7.66 µM, hits read low; 340,000 compounds, 0.15% hits; AID 540267; in the data active = activity change below about -80%; inconclusive = between about -30% and that limit;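 also: parasites exposed to compound for two days anaerobically before the ATP read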
#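 Viability, read as ATP luminescence: trophozoites at 100 cells/well, compound added, 48 hrs anaerobic at 37 deg C, then 15-30 min room-temperature development before reading.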
# TDP1 cell noCPT = qHTS for Inhibitors of human tyrosyl-DNA phosphodiesterase 1 (TDP1): qHTS in cells in absence of CPT; DT40 Tdp1-/- hTDP1 cells, no CPT, ATP luminescence, 48 h; Potency, µM (top dose mostly 46.2 µM), for inactives: at the top dose activity change, negative = growth inhibition, hits mostly inhibitors; 420,000 compounds, 15% hits; also: potency is read from the fitted curve at half-maximal effect; nearly all actives have a fitted effect of over 55% in size
#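 Cells were dispensed at 400 per well, compounds added by pin tool, plates incubated ≥48 hr at 37 °C, then CellTiter-Glo added for 30 min at room temperature before luminescence reading. Line: DT40 Tdp1-/- complemented with hTDP1; camptothecin omitted.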
# Starred values were filed as active, the others as inactive; u = inconclusive; x = no result shown; [ ] = another dose, or the depositor's remark. Unless noted, calls follow the shape of the dose curve; as a rule, active = well fitted curve in the direction sought with a large enough effect; inconclusive = small, poorly fitted or top-dose-only effect, or another doubt; inactive = no such curve, though single readings can be large; an effect the other way counts as inactive or inconclusive. % is scaled to controls: 0 for no effect and ±100 for the full control effect.
SMILES,ELG1 repair inh,TDP1 inh,TDP1 cell CPT,IL-1B inflam inh,Giardia kill,TDP1 cell noCPT
CCCCCCC[n+]1ccc(/C=C/c2c[nH]c3ccccc23)cc1,x,x,0.282µM*,x,x,0.316µM*
COc1ccc(OC)c(/C=N/Nc2nncn2/N=C/c2cc(OC)ccc2OC)c1,u,6.3%,8.2µM*,u,3.9,7.31µM*
Cc1nc(NC(=O)c2cccnc2)ccc1Br,u,0.0%,-23.0%,-21.7,-15.5,u
O=C(CN(c1ccc(Cl)c(C(F)(F)F)c1)S(=O)(=O)c1ccccc1)N1CCc2ccccc2C1,x,2.2%[12.3 µM],u,x,x,16.4µM*
COc1ccc(S(=O)(=O)N2CCCCCC2)cc1C(=O)N1CCN(c2ccccc2O)CC1,13µM*,2.3%,14.6µM*,-6.6,-2.6,u
O=C(CC1C(=O)NCCN1Cc1cccc(C(F)(F)F)c1)NCCc1cnccn1 (centres undefined),1.0%,1.4%,-15.2%,3.0,3.1,-4.2%
Cc1ccc(-c2cn3nc(N4CCCC(C(=O)NCc5ccccc5F)C4)sc3n2)cc1 (centres undefined),x,3.7%,u,x,x,u
CCOc1ccc(-c2[nH]ncc2-c2csc(C)n2)c(O)c1,-14.2%,-5.5%,-23.7%,6.2,6.7,-28.5%
CCOc1ccc(S(=O)(=O)N2CCCC(C(=O)N3CCN(c4ccccc4)CC3)C2)cc1 (centres undefined),0.0%,5.3%,16.4µM*,-12.6,-4.9,20.6µM*
FC(F)(F)c1nnc2c(Sc3ccccc3)nc3ccc(Cl)cc3n12,-10.8%,-2.0%,0.651µM*,-69.5*,4.8,0.581µM*
CCN(CC)CCCN(C(=O)c1ccccc1C)c1nc(-c2ccc(OC)cc2)cs1,u,x,u,-20.6,2.5,23.1µM*
Cc1ccc(-c2nc(-c3ccc(Cl)cc3)sc2CC(=O)O)c(C)c1,-1.8%,1.1%,-2.7%,23.6,5.4,-1.8%
Cc1cccc2c1-c1sc(C(=O)NCCCN3CCC(C)CC3)cc1CO2,18.3%,0.2%,u,u,-24.5,u
CC1=NN(c2ccccc2)C(=O)/C1=C/c1cn(C)c2ccccc12,-14.9%,4.7%,u,14.1,-10.4,u
COc1ccc(CCN2C(=O)COc3ccccc3C2C(=O)NCc2ccccc2)cc1OC (centres undefined),x,x,-3.4%,-9.9,x,-3.7%
CCC(=O)NC(=S)Nc1ccc(NC(=O)c2ccc(Br)o2)cc1,u,1.8%,-10.3%,-54.3*,-8.9,u
O=C(NC(c1ccc(Cl)cc1)c1cnccn1)C1CCN(CCCc2ccccc2)CC1 (centres undefined),x,x,23.1µM*,u,x,u
COc1ccc(C(=O)N2CC3(C)CC2CC(C)(C)C3)cc1 (centres undefined),x,3.1%,u,-28.4,18.8,u
Cc1ccc(S(=O)(=O)NC(=O)NC2=NC(C)(C)N(c3ccc(Cl)c(Cl)c3)C(N)=N2)cc1,x,x,0.92µM*,16.1,x,1.03µM*
CCOc1ccc(NC(=O)c2ccc(NC(=O)CSc3nc4ccccc4c(=O)[nH]3)cc2)cc1,u,2.6%,3.0%,44.2,5.0,11.8%
COc1ccc(NC(=O)CCS(=O)(=O)c2ccc3c(c2)CCCN3C(C)=O)cc1Cl,-4.5%,0.5%,1.5%,51.7,5.0,-8.5%
O=c1c([N+](=O)[O-])c(NCCN2CCCCCC2)c2ccccc2n1-c1ccccc1,-4.5%,0.0%,-19.0%,-5.0,9.5,-3.6%
Cc1ccccc1CN1CCN(S(=O)(=O)c2cccs2)CC1,-9.2%,2.7%,-8.5%,12.8,-8.0,u
Cc1ccc(C)n1-c1nnc(N2CCCC(C(=O)Nc3ccc(C(C)C)cc3)C2)s1 (centres undefined),x,2.5%,20.6µM*,x,x,13µM*
Clc1ccc(-c2cnc3n2CCC3)cc1,u,7.6%,-22.8%,-13.5,-4.7,-27.8%
SMILES,ELG1 repair inh,TDP1 inh,TDP1 cell CPT,IL-1B inflam inh,Giardia kill,TDP1 cell noCPT
O=C1C=C(N(CCO)Cc2ccccc2)c2ccccc2C1=O,8.2µM*,0.0%,18.4µM*,-97.8*,-0.3,20.6µM*
COc1ccc(NC(=O)CN(c2ccccc2F)S(=O)(=O)c2ccc(C)cc2)c(OC)c1,u,7.0%,16.4µM*,51.2,-11.1,14.6µM*
COc1ccc(-c2oc3c(OC)c(OC)c(OC)c(O)c3c(=O)c2OC)cc1OC,11.6µM*,1.3%,u,33.9,-5.8,20.6µM*
CCN(CC)CCCN(C(=O)c1ccccc1F)c1nc(-c2ccc(OC)cc2)cs1,-28.2%,x,u,-65.3*,12.2,u
COc1ccc(CNC(=O)c2nc(SCc3ccc(C)cc3)ncc2Cl)cc1,x,2.3%,-10.4%,x,x,u
CCC(CC)C(=O)Nc1cccc(-c2nc3ncccn3c2C)c1,x,8.1%,-11.4%,x,x,-27.7%
CC(C)Oc1c(Cl)cc(CNC(C)(C)CO)cc1Cl,0.9%,1.1%,-24.8%,0.5,5.0,-17.1%
NC(N)=NCC(O)CN(c1ccccc1)c1ccccc1 (centres undefined),-23.7%,0.0%,u,-82.0*,-19.6,14.6µM*
COc1ccccc1C(=O)OCc1ccc2sc(C)nc2c1,9.9%,0.0%,7.7%,-15.6,-12.7,u
O=S(=O)(c1ccccc1)N1CCN(c2ncnc3sc(-c4ccccc4)cc23)CC1,u,-2.1%,20.6µM*,-20.5,5.3,11.6µM*
N=c1nc(-c2ccccc2)n(-c2ccccc2)s1,x,x,u,x,13.8,u
N=c1n(CC(=O)c2cccc([N+](=O)[O-])c2)c2ccccc2n1Cc1ccccc1,-11.9%,2.5%,16.4µM*,-104.1*,5.8,20.6µM*
CC(=O)Nc1cccc(NC(=O)c2cc(-c3cccnc3)nc3ccc(Cl)cc23)c1,20.6µM*,0.0%,u,u,-1.4,u
Cc1ccnc2c1ccc1cccnc12,u,-3.9%,1.03µM*,-85.6*,1.4,0.581µM*
CC(=O)c1cc(-c2ccccc2)n(CC(=O)Nc2ccc(C)c(C)c2)c1C,-8.0%,-5.7%,u,-8.7,-7.2,11.6µM*
CC(=O)COc1ccc2c3c(c(=O)oc2c1C)CCCCC3,u,-4.5%,14.6µM*,-12.1,-9.5,u

# Compound activity from PubChem BioAssay.
